From PubChem BioAssay (EPA / NIEHS)
Where “and” joins values, the source holds several entries; their conditions need not be identical. Equal values may be shown once. Where a structure was tested more than once in an assay, its records may differ in their call. Calls of active or inactive are those of the source. The calls were made as follows: active = hit-call score of the fitted dose curve at least 0.9, where 1 is the maximum; inactive = score below 0.9.

The compounds below were run against Cellular tumor antigen p53 (Homo sapiens) (UniProt P04637) (assay: ATG_p53_CIS: Attagene CIS-FACTORIAL HepG2 Assay for human p53 Transcription Factor (AID 2282994)). Settings: HepG2 p53 cis-element reporter, Attagene mRNA; actives raise or lower the signal.
Cellular tumor antigen p53 (Homo sapiens), sequence (P04637 whole entry, looked up): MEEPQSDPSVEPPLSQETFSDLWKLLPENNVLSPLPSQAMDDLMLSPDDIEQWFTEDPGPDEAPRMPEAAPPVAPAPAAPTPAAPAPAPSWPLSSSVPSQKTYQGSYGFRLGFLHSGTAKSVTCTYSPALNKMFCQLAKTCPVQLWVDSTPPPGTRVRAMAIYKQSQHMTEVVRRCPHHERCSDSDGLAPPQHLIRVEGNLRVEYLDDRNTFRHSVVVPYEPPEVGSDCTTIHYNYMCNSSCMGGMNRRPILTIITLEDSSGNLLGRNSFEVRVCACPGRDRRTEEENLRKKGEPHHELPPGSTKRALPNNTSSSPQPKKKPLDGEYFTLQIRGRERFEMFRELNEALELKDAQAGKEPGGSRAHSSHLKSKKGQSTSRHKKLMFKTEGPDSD
Procedure: ATG_CIS is a cell-based, multiplexed-readout assay that uses HepG2, a human liver cell line, with measurements taken at 24 hours after chemical dosing in a 24-well plate.ATG_p53_CIS is one of 52 assay component(s) measured or calculated from the ATG_CIS assay. It is designed to make measurements of mRNA induction, a form of inducible reporter, as detected with fluorescence intensity signals by Reverse transcription polymerase chain reaction (RT-PCR) and Capillary electrophoresis technology.Data from the assay component ATG_p53_CIS was analyzed into 1 assay endpoint. This assay endpoint, ATG_p53_CIS, was analyzed with bidirectional fitting relative to DMSO as the negative control and baseline of activity. Using a type of inducible reporter, measures of mRNA for gain or loss-of-signal activity can be used to understand the reporter gene at the transcription factor-level as they relate to the gene TP53. Furthermore, this assay endpoint can be referred to as a primary readout, because this assay has produced multiple assay endpoints where this one serves a reporter gene function. To generalize the intended target to other relatable targets, this assay endpoint is annotated to the dna binding intended target family, where the subfamily is tumor suppressor.
Human liver HepG2 cells are transiently transfected with multiple reporter transcription units (MRTUs) in 6-well plates using FuGene 6 reagent (Roche; 3 ml FuGene/1 mg DNA). The MRTU constructs are regulated by a cis-regulating element (promoter). […] A major difference between the CIS and TRANS system is that in CIS activities of endogenous TFs are measured, whereas the TRANS assay evaluates changes in activities of exogenous, chimeric NR-Gal4 proteins. […] At the end of 24 hour incubation, total RNA was isolated using TriZol reagent (Invitrogen). The isolated RNA is then reverse-transcribed using oligo(dT) primer and Mo-MLV reverse transcriptase (Invitrogen) with DNAse I (Ambion) treatment for 30 min. The one-tenth of the produced cDNA was amplified by PCR using Taq DNA polymerase (Invitrogen) and two reporter sequence-specific primers. The PCR products were fluorescently labeled by primer extension with 6-arboxyfluorescein (6-FAM) 5'-labeled reporter sequence-specific primer (2 min at 95 C, 20 s at 68 C and 10 min at 72 C) and these products were digested with 5U of HpaI (New England Biolabs) for 2h at 37 C. The fragments were purified using Qiaquick PCR columns (Qiagen), analyzed on an ABI 3130xL genetic analyzer (Applied Biosystems) with peak positions identified by using a set of X-rhodamine (ROX)-labeled MapMarker1000 molecular weight standards (BioVentures). The raw capillary electrophoresis data was processed using Attagraph software (Attagene).
With O=[N+]([O-])c1c(Cl)c(Cl)c(Cl)c(Cl)c1Cl the outcome was “inactive”. In the case of Oc1ccc(Cl)cc1Cc1ccccc1, the outcome is reported as “inactive”. In the case of CCOc1nc(NC)nc(NC(=O)NS(=O)(=O)c2ccccc2C(=O)OC)n1, the outcome is reported as “inactive”. With CNC(=O)Oc1ccccc1OC(C)C the outcome was “inactive”. With CCC(C)(C)C(=O)OC1=C(c2ccc(Cl)cc2Cl)C(=O)OC12CCCCC2 the outcome was “inactive”. For CC(C)OC(=O)Nc1cccc(Cl)c1, the outcome was “inactive”. With Cc1cc(C)nc(NC(=O)NS(=O)(=O)c2ccccc2C(=O)OC2COC2)n1 the outcome was “inactive”. CC1(C)C(C=C(Cl)Cl)C1C(=O)OC(C#N)c1ccc(F)c(Oc2ccccc2)c1 (stereo not given) was tested, and the outcome was “inactive”. CC[C@H](C)[C@H]1O[C@]2(C=C[C@@H]1C)C[C@@H]1C[C@@H](C/C=C(\C)[C@@H](O[C@H]3C[C@H](OC)[C@@H](O[C@H]4C[C@H](OC)[C@@H](O)[C@H](C)O4)[C@H](C)O3)[C@@H](C)/C=C/C=C3\CO[C@@H]4[C@H](O)C(C)=C[C@@H](C(=O)O1)[C@]34O)O2 (tested in a mixture with another compound) was tested, and the outcome was “inactive”. In the case of O=S(=O)(O)C(F)(F)C(F)(F)C(F)(F)C(F)(F)C(F)(F)C(F)(F)C(F)(F)C(F)(F)F, the AC50 is reported as 108 µM (active) and 66.1 µM (active) and 240 µM (active) and the outcome is reported as “inactive”. CCCN(CCOc1c(Cl)cc(Cl)cc1Cl)C(=O)n1ccnc1 was tested, and the outcome was “inactive”. With COC(=O)c1ccccc1CS(=O)(=O)NC(=O)Nc1nc(OC)cc(OC)n1 the outcome was “inactive”. For Oc1cc(Cl)ccc1Oc1ccc(Cl)cc1Cl, the AC50 was 7.73 µM (active) and 14.4 µM (active) and the outcome was “inactive”. With O=C1c2ccccc2C(=O)N1SC(Cl)(Cl)Cl the outcome was “inactive”. For O=C(Nc1ccccc1)Nc1cnns1, the outcome was “inactive”. For CCC(C)(NC(=O)c1cc(Cl)c(C)c(Cl)c1)C(=O)CCl (stereo not given), the outcome was “inactive”. N#Cc1c(Cl)c(Cl)c(Cl)c(C#N)c1Cl was tested, and the outcome was “inactive”. With CCN(CC)C(=O)SCc1ccc(Cl)cc1 the outcome was “inactive”. In the case of COc1cc(OC)nc(NC(=O)NS(=O)(=O)c2cc(NC=O)ccc2C(=O)N(C)C)n1, the outcome is reported as “inactive”. CC(C)(C)C(O)C(Oc1ccc(Cl)cc1)n1cncn1 (stereo not given) was tested, and the outcome was “inactive”. In the case of CN1CSC(=S)N(C)C1, the outcome is reported as “inactive”. COC(=O)c1ccccc1S(=O)(=O)NC(=O)Nc1nc(C)nc(OC)n1 was tested, and the outcome was “inactive”. With ClC1C(Cl)C(Cl)C(Cl)C(Cl)C1Cl (stereo not given) the AC50 was 150 µM (active) and 77.6 µM (active) and the outcome was “inactive”. CCc1ccc(C(=O)NN(C(=O)c2cc(C)cc(C)c2)C(C)(C)C)cc1 was tested, and the outcome was “inactive”. In the case of CCOCN(C(=O)CCl)c1c(C)cccc1CC, the outcome is reported as “inactive”. In the case of [2H]C1([2H])[n+]2ccccc2-c2cccc[n+]2C1([2H])[2H], the outcome is reported as “inactive”. With COP(=S)(OC)Oc1ccc(SC)c(C)c1 the outcome was “inactive”. For OCCOc1ccccc1, the outcome was “inactive”. In the case of O=C(O)COc1ccc(Cl)cc1Cl, the outcome is reported as “inactive”. With CCS(=O)(=O)c1cccnc1S(=O)(=O)NC(=O)Nc1nc(OC)cc(OC)n1 the outcome was “inactive”. For COP(=S)(OC)Oc1ccc([N+](=O)[O-])cc1, the outcome was “inactive”. CNC(=O)Oc1cccc(N=CN(C)C)c1 was tested, and the outcome was “inactive”. With O=C(O)CCCOc1ccc(Cl)cc1Cl the outcome was “inactive”. For O=C(O)C(F)(F)C(F)(F)C(F)(F)C(F)(F)C(F)(F)C(F)(F)C(F)(F)F, the outcome was “inactive”. In the case of CC(C)(C)C(O)/C(=C\c1ccc(Cl)cc1Cl)n1cncn1 (stereo not given), the outcome is reported as “inactive”. CC1(c2ccc(Oc3ccccc3)cc2)OC(=O)N(Nc2ccccc2)C1=O (stereo not given) was tested, and the outcome was “inactive”. For C[C@H]1[C@H](c2ccc(Cl)cc2)SC(=O)N1C(=O)NC1CCCCC1, the outcome was “inactive”.
